Data taken from PubChem BioAssay (Tox21).
Where “and” joins values, the source holds several entries; their conditions need not be identical. Identical values can stand only once. Records with an inconclusive call do not appear. Entries that show only a call come without a potency. Some structures have more than one record in an assay (separate samples or runs), and their calls can disagree. Calls of active or inactive are those of the source. Unless noted, the call rests on the fitted dose curve; in most records, active means well fitted curve in the direction sought with a large enough effect in the repeat runs; inconclusive means weak or mixed curves; inactive means no such curve, though single readings can be large; an effect the other way counts as inactive or inconclusive.

Assays:
[1] = qHTS assay to identify small molecule agonists of the estrogen receptor beta (ER-beta) signaling pathway - cell viability counter screen (AID 1259380); further: nearly all actives have a fitted effect of over 30% in size; further: potency means the concentration at half of the fitted maximal effect
Method in brief: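 Cytotoxicity is measured in parallel with the reporter screen: after 16 hr compound exposure at 37C and a 2 hr LiveBLAzer step, CellTiter-Glo is added to the same ER-beta-UAS-bla HEK293T wells and luminescence read after 30 min.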

[2] = qHTS assay to identify small molecule antagonists of the estrogen receptor beta (ER-beta) signaling pathway - cell viability counter screen (AID 1259382); further: nearly all actives have a fitted effect of over 55% in size; further: potency means the concentration at half of the fitted maximal effect
Method in brief: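 Cytotoxicity counter screen multiplexed with the beta-lactamase antagonist assay: GripTite HEK293T ER-beta-bla cells were treated 16 hr with test chemicals in the presence of 1nM 17-beta-estradiol, and viability was measured by CellTiter-Glo.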

[3] = qHTS assay to identify small molecule agonists of the estrogen receptor alpha (ER-alpha) signaling pathway in the presence of an antagonist - cell viability counter screen (AID 1259386);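 further: series mostly up to about 92 µM; cells exposed to compounds for 22 h at 37 °C before the viability read; nearly all actives have a fitted effect of over 30% in size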
Method in brief: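 Cytotoxicity was measured in parallel with the ERE-luciferase agonist screen, in the same wells. The cells were VM7Luc4E2, which endogenously express ER-alpha, and treatment was with compounds plus 10.0nM ICI-182,780 for 22hr.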

[4] = biological target: Progesterone receptor (Homo sapiens) (UniProt P06401); experiment: qHTS assay to identify small molecule agonists of the progesterone receptor (PR) signaling pathway (AID 1346784; calls by dose curve; further: nearly all actives have a fitted effect of over 30% in size; further: potency means the concentration at half of the fitted maximal effect)
Method in brief: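 PR-UAS-bla HEK 293T cells carrying a UAS-driven beta-lactamase reporter were seeded in medium with 2% charcoal-stripped FBS, preincubated 6 hr at 37C, then exposed to compounds in DMSO for 16 hr; agonism was read by LiveBLAzer B/G FRET fluorescence.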

[5] = biological target: Progesterone receptor (Homo sapiens) (UniProt P06401); experiment: qHTS assay to identify small molecule antagonists of the progesterone receptor (PR) signaling pathway (AID 1346795; active means well fitted inhibition curve with a large enough effect in the signal ratio in the repeat runs, not every such curve was filed as active; the % refers to the signal ratio)
Method in brief: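 PR-UAS-bla HEK293T cells carrying a UAS-driven beta-lactamase reporter were plated in medium with 2% charcoal-stripped FBS and rested 6 hr at 37C. Compounds were added with 1 nM R5020 (final) for 16 hr, then FRET substrate loaded 2 hr at room temperature.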

[6] = qHTS assay to identify small molecule antagonists of the progesterone receptor (PR) signaling pathway - cell viability counter screen (AID 1346798); further: series mostly up to about 92 µM; nearly all actives have a fitted effect of over 50% in size
Method in brief: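 PR-UAS-bla HEK293T cells in medium with 2% charcoal-stripped FBS were treated with compounds plus R5020 for 16 hr at 37C. Cell viability was then read by CellTiter-Glo luminescence after 30 min at room temperature in the same wells.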

[7] = qHTS assay to identify small molecule agonists of the progesterone receptor (PR) signaling pathway - cell viability counter screen (AID 1346799; calls by dose curve; further: nearly all actives have a fitted effect of over 45% in size; further: potency means the concentration at half of the fitted maximal effect)
Method in brief: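 PR-UAS-bla HEK293T cells, 3,000 per well in medium with 2% charcoal-stripped FBS, were preincubated 6 hr at 37C, then exposed to compounds for 16 hr; viability was read as CellTiter-Glo luminescence after 30 min at room temperature.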

[8] = qHTS assay to identify small molecule antagonists of the TGF-beta/Smad signaling pathway - cell viability counter screen (AID 1346824); further: nearly all actives have a fitted effect of over 50% in size
Method in brief: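 Cytotoxicity counter-screen run in the same wells as the beta-lactamase Smad reporter read: CellTiter-Glo luminescence after 30 min at room temperature. HEK 293T SBE-bla cells had 5 hr compound exposure at 37 C with TGF-beta1 (0.25 ng/mL stock).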

[9] = qHTS assay to identify small molecule agonists of the TGF-beta/Smad signaling pathway - cell viability counter screen (AID 1346829); further: top concentration of the series differs between compounds; nearly all actives have a fitted effect of over 45% in size
Method in brief: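 SBE-bla HEK 293T cells plated overnight, compound exposure 5 hr at 37 C. Viability read in the same wells by CellTiter-Glo luminescence after 30 min at room temperature, following the beta-lactamase read.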

[10] = qHTS assay to identify small molecule agonists of the TGF-beta/Smad signaling pathway (AID 1346859; active means well fitted activation curve with a large enough effect in the signal ratio in the repeat runs, not every such curve was filed as active; the % refers to the signal ratio; further: series mostly up to about 77 µM)
Method in brief: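 HEK 293T cells stably carrying a beta-lactamase reporter driven by the Smad binding element were seeded overnight, exposed to DMSO-dissolved compounds for 5 hr at 37 C, 5% CO2, then loaded with FRET substrate for 2 hr at room temperature.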

[11] = biological target: Thyrotropin-releasing hormone receptor (Homo sapiens) (UniProt P34981); experiment: qHTS assay to identify small molecule antagonists of the thyrotropin-releasing hormone receptor (TRHR) signaling pathway (AID 1346877; active means well fitted inhibition curve with a large enough effect in the repeat runs, not every such curve was filed as active; further: potency means the concentration at half of the fitted maximal effect)
Method in brief: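 Antagonism is measured as suppression of the calcium response to 1 nM TRH in TRHR-HEK293 cells that have been dye-loaded for 2 h at 37 °C after overnight plating. Each compound is tested at 15 concentrations in triplicate.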

[12] = biological target: Thyrotropin-releasing hormone receptor (Homo sapiens) (UniProt P34981); experiment: qHTS assay to identify small molecule agonists of the thyrotropin-releasing hormone receptor (TRHR) signaling pathway (AID 1346891; calls by dose curve; further: potency means the concentration at half of the fitted maximal effect; on activation: series mostly up to about 58 µM)
Method in brief: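 TRHR-expressing HEK293 cells were plated 18 h at 37 °C/5% CO2, loaded with calcium dye 2 h at 37 °C, then given compound in DMSO; fluorescence was read kinetically for 3 min at 1 s intervals.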

[13] = Human pregnane X receptor (PXR) small molecule agonists, qHTS cell viability counter screen (AID 1346977); further: nearly all actives have a fitted effect of over 50% in size; further: potency means the concentration at half of the fitted maximal effect
Method in brief: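 PXR-Luc HepG2 cells in medium with 5% charcoal-stripped FBS were pre-incubated 5hr, then exposed to compounds for 24hr at 37C. Viability was read in the same wells by CellTiter-Fluor fluorescence, reagent added after 23hr with a 1hr incubation.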

[14] = Caspase-3/7 induction in HepG2 cells by small molecules, qHTS assay (AID 1346978); further: nearly all actives have a fitted effect of over 15% in size; further: potency means the concentration at half of the fitted maximal effect
Method in brief: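 Caspase-3/7 induction was measured by Caspase-Glo 3/7 luminescence (30 min, room temperature) after a 17 hr compound exposure of wild-type HepG2 cells seeded at 2,000 per well and pre-incubated 5 hr.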

[15] = Caspase-3/7 induction in CHO-K1 cells by small molecules, qHTS cell viability counter screen (AID 1346979); further: nearly all actives have a fitted effect of over 35% in size; further: potency means the concentration at half of the fitted maximal effect
Method in brief: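 Wild-type CHO-K1 cells were seeded at 1,500 per well, rested 5hr at 37 C, then exposed to compounds in DMSO. After 16hr, CellTiter-Fluor reagent was added and fluorescence read 1hr later as the viability measure.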

[16] = Caspase-3/7 induction in CHO-K1 cells by small molecules, qHTS assay (AID 1346980); further: nearly all actives have a fitted effect of over 15% in size
Method in brief: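 Luminescent Caspase-Glo 3/7 read (30min, room temperature) quantified apoptosis induction. Cells were wild-type CHO-K1, treated with compound for 17hr at 37 C and 5% CO2.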

[17] = Caspase-3/7 induction in HepG2 cells by small molecules, qHTS cell viability counter screen (AID 1346981); further: nearly all actives have a fitted effect of over 30% in size; further: potency means the concentration at half of the fitted maximal effect
Method in brief: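 Cell viability is measured as a cytotoxicity counter screen alongside the Caspase-Glo 3/7 readout in identical wells. Wild-type HepG2 cells are treated with test compounds for 16 hr at 37 C before CellTiter-Fluor addition and a 1-hr incubation.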

[18] = qHTS assay to identify small molecule agonists or antagonists of the thyroid stimulating hormone receptor (TSHR) signaling pathway - wild type cell line counter screen (AID 1259384; calls by dose curve)
Method in brief: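 Counter screen in untransfected Hek293: compounds (15-point titration, triplicate) plus phosphodiesterase inhibitor Ro20-1724 added after 18 h plating; 30 min RT. Intracellular cAMP via competitive d2/cryptate immunoassay, 1 h incubation.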

Thyrotropin-releasing hormone receptor (Homo sapiens), sequence (P34981 whole entry, looked up): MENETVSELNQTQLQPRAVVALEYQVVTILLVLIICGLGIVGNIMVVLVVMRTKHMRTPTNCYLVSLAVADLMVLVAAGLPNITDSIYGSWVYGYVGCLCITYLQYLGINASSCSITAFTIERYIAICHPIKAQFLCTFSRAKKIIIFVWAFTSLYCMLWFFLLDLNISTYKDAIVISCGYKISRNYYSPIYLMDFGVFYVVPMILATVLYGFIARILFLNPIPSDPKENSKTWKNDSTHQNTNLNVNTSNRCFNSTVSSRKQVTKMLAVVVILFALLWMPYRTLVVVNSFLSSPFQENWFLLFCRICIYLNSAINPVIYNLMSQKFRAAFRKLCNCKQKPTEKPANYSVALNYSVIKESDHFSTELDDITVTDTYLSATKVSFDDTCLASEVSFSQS
Progesterone receptor (Homo sapiens), sequence (P06401 whole entry, looked up): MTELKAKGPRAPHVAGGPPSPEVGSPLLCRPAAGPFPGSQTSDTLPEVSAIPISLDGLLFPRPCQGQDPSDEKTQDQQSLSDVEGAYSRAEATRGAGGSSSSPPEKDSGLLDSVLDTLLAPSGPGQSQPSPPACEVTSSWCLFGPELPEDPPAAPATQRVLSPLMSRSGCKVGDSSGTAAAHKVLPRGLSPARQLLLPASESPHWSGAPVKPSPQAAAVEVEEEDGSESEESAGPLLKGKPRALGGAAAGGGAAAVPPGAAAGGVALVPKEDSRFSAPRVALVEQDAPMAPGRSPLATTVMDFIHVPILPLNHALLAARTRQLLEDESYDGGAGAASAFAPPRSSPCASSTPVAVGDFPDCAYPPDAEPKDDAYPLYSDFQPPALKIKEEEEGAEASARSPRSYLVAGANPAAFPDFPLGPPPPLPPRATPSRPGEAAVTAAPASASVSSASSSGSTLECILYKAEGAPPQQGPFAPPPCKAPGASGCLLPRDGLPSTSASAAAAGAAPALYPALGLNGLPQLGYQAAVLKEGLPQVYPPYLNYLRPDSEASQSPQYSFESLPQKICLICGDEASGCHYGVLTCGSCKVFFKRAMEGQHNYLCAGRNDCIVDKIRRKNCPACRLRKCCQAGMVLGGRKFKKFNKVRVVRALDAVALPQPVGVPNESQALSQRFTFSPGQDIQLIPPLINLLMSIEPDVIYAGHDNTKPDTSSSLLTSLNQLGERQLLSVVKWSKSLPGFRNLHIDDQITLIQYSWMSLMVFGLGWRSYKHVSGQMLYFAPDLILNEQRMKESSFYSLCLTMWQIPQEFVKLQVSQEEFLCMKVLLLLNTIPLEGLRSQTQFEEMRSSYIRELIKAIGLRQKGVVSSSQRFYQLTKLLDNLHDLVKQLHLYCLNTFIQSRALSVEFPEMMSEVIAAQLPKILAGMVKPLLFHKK

| SMILES | Potency [1] | Potency [2] | Potency [3] | Potency [4] | Potency [5] | Potency [6] | Potency [7] | Potency [8] | Potency [9] | Potency [10] | Potency [11] | Potency [12] | Potency [13] | Potency [14] | Potency [15] | Potency [16] | Potency [17] | Potency [18] |
| --- | --- | --- | --- | --- | --- | --- | --- | --- | --- | --- | --- | --- | --- | --- | --- | --- | --- | --- |
| COc1ccccc1N | inactive | inactive | inactive | inactive | inactive | inactive | inactive | inactive | inactive | inactive | inactive | inactive | inactive | inactive | inactive | inactive | inactive | – |
| CCCCn1cc[n+](C)c1C | inactive | inactive | inactive | inactive | inactive | inactive | inactive | inactive | inactive | inactive | – | – | inactive | inactive | inactive | inactive | inactive | – |
| CN(C)[C@@H]1C(=O)C(C(N)=O)=C(O)[C@@]2(O)C(=O)C3=C(O)c4c(O)cccc4[C@@](C)(O)[C@H]3[C@H](O)[C@@H]12 | inactive | inactive | inactive | – | – | inactive | inactive | inactive | inactive | inactive | – | – | inactive | inactive | inactive | inactive | inactive | inactive |
| CCCC[n+]1ccc(C)cc1 | inactive and 60.8 µM (active) | inactive and 60.8 µM (active) | inactive | – | – | – | inactive and 60.8 µM (active) | – | inactive | inactive | inactive and 24 µM (active) | inactive and 15.5 µM (active) | inactive and 6.12 µM (active) | inactive and 54.2 µM (active) | inactive and 54.2 µM (active) | inactive | inactive and 19.4 µM (active) | – |
| CCn1cc[n+](C)c1C | inactive | inactive | inactive | inactive | inactive | inactive | inactive | inactive | inactive | inactive | – | – | inactive | inactive | inactive | inactive | inactive | – |
| O=c1nc(O)n(Cl)c(=O)n1Cl | inactive | inactive | inactive | inactive | inactive | inactive | inactive | inactive | inactive | inactive | inactive | inactive | inactive | inactive | inactive | inactive | inactive | – |
| CC(=O)O | inactive | inactive | inactive | inactive and 392 nM (active) | inactive | inactive | inactive | inactive | inactive | inactive | – | – | inactive | inactive | inactive | inactive | inactive | – |
